Sampled rows, rich in hits. Any-hit rate of the full collection: about 3.6%.
PMP22 txn: Cell-based coincidence reporter assay to measure PMP22 gene transcription in S16 Pmp22-F2sN cells - Primary screen; S16 Pmp22-F2sN Schwann cells, FLuc/NLuc coincidence luminescence, 24 h; Potency, µM (highest dose often 57.5 µM), for inactives: at the highest dose activity change, negative = inhibition, actives largely listed as inhibitors; 43,000 compounds, 2% hits; AID 1508649, 2021; active = clear falling dose curves in both reporters; inconclusive = both reporters move, but less clearly or upward; inactive = either reporter flat; the % is the NLuc reporter signal; also: potency is read from the fitted curve at half-maximal effect; % is scaled to controls: 0 for no effect and ±100 for the full control effect
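S16 Schwann cells carrying FLuc/NLuc coincidence reporter in the Pmp22 3' UTR treated with compound 24 h at 37C; FLuc then NLuc luminescence read sequentially by dual-luciferase reagents.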
S16 viability: Cell viability qHTS assay in S16 Pmp22-F2sN cells; S16 Pmp22-F2sN Schwann cells viability, CellTiter-Glo, 24 h; Potency, µM (top dose mostly 57.5 µM), for the others: at the highest dose activity change, negative = cytotoxicity, hits mostly cytotoxic; 43,000 compounds, 0.48% hits; AID 1508642, 2021; also: potency is read from the fitted curve at half-maximal effect; % is scaled to controls: 0 for no effect and ±100 for the full control effect; nearly all actives have a fitted effect of over 65% in size
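S16 Pmp22-F2sN Schwann cells (500-1,000/well) in phenol-red-free DMEM with 10% FBS received 23 nL compound by pin tool for 24 h at 37 °C. Viability was then read as CellTiter-Glo luminescence after 15 min at room temperature.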
HTT promoter inh: Primary qHTS for Identification of Small Molecule Inhibitors of Huntingtin Promoter Activity; AID 1508623, 2021; Potency, µM (top dose mostly 57.5 µM), for the others: at the highest dose activity change, negative = inhibition, actives largely listed as inhibitors; HEK293 HTT promoter firefly luciferase reporter, 24 h; 48,000 compounds, 0.93% hits; also: potency is read from the fitted curve at half-maximal effect; nearly all actives have a fitted effect of over 50% in size
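Quantitative HTS used concentration series of up to 57.5 uM final on HEK293 luciferase reporter cells, 24 h at 37 degrees C. Readout was Dual-Glo firefly luminescence.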
HTT-AS act: Primary qHTS for Identification of Small Molecule Activators of Huntingtin-Antisense Promoter Activity. Potency, µM (titrated, usually from 57.5 µM), for the others: top-dose activity change, positive = activation, actives largely listed as activators. 48,000 compounds, 0.24% hits. AID 1508624, 2021. HEK293 HTT-AS promoter firefly luciferase reporter, 24 h; response scale: percent change from vehicle, -100% = no light; also: potency is read from the fitted curve at half-maximal effect; nearly all actives have a fitted effect of over 55% in size
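HEK293 Fluc reporter, 2,500 cells/well, 24 h pre-culture; cpds up to 57.5 uM final, 24 h 37 degrees C; Dual-Glo, 10 min RT; normalized vehicle = 0%, zero RLU = -100%.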
pS6 MEF inh: Acumen qHTS Assay for Inhibitors of the mTORC1 Signaling Pathway in MEF (Tsc2-/-, p53-/-) Cells: Sytravon; Tsc2-/- p53-/- MEF, phospho-rpS6 immunofluorescence/PI, 24 h; Potency, µM (titrated, usually from 38.3 µM), inactives show top-dose activity change, negative = inhibition, hits mostly inhibitors; 44,000 compounds, 0.78% hits; AID 493208, 2011;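 also: potency is read from the fitted curve at half-maximal effect; plate controls were DMSO for no effect and rapamycin for full effect; nearly all actives have a fitted effect of over 50% in size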
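Plate MEFs (Tsc2-/-, p53-/-, empty vector) in DMEM/10% FBS; after 24 h add compound, incubate 24 h at 37 degree Celsius; fix in PFA/TX-100, block, stain phospho-rpS6 and 10 uM PI; scan at 488 nm; report % positive cells.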
SKOV3 invasion: Primary qHTS assay for Inhibitors of ovarian cancer metastasis using an organotypic tumor microenvironment (TME) model; Potency, µM (top dose mostly 45.8 µM), for inactives: at the highest dose activity change, negative = inhibition, usual class: inhibitors; SKOV3ip1-GFP adhesion/invasion on 3D omental model, fluorescence; 46,000 compounds, 0.1% hits;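 also: potency is read from the fitted curve at half-maximal effect; plate controls were DMSO wells for no effect and tomatine positive control wells for full effect; nearly all actives have a fitted effect of over 65% in size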
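Adhesion/invasion was scored as fixed GFP-labeled SKOV3ip1 cell counts (488/509 nm), normalized to DMSO and tomatine controls. Cancer cells in serum-free medium, with four compound doses (0.36-46 umol/L), sat 2 hr at RT then 16 hr at 37 C on a 48 hr fibroblast/mesothelial/ECM culture.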
NLuc sat counter: Biochemical NLuc saturation counterscreen for small molecule modulators of PMP22 gene expression - Nano-Glo assay | Secreted NLuc enzyme (filtered S16 cell medium), Nano-Glo luminescence | Potency, µM (series often up to 57.5 µM), for inactives: top-dose activity change, negative = inhibition, usual class: inhibitors | 690 compounds, 4% hits | shares compounds with PMP22 txn | AID 1508638, 2021; also: potency is read from the fitted curve at half-maximal effect; % is scaled to controls: 0 for no effect and ±100 for the full control effect
NLuc Km ctr: Biochemical coelenterazine-based NLuc counterscreen for small molecule modulators of PMP22 gene expression - Km assay; shares compounds with PMP22 txn; secreted NLuc enzyme, coelenterazine luminescence, Km conditions; Potency, µM (titrated, usually from 57.5 µM), for the others: at the highest dose activity change, negative = inhibition, usual class: inhibitors; 690 compounds, 5% hits; AID 1508639, 2021; also: potency is read from the fitted curve at half-maximal effect; % is scaled to controls: 0 for no effect and ±100 for the full control effect
FLuc counter: Biochemical FLuc counterscreen for small molecule modulators of PMP22 gene expression | shares compounds with PMP22 txn | purified P. pyralis FLuc, luminescence, 10 min | Potency, µM (doses to about 57.5 µM), for the others: at the highest dose activity, negative = inhibition, actives largely listed as inhibitors | 690 tested, under 10 active | AID 1508640, 2021; also: % of control where 0% means no effect
S16 F2sN tox cnf: Cell viability qHTS assay in S16 Pmp22-F2sN cells - Confirmatory screen | shares compounds with PMP22 txn | S16 Schwann cells viability, CellTiter-Glo ATP luminescence, 24 h | Potency, µM (series often up to 57.5 µM), for inactives: at the top dose activity change, negative = viability loss, most hits filed as cytotoxic | 690 compounds, 7% hits; also: potency is read from the fitted curve at half-maximal effect; % is scaled to controls: 0 for no effect and ±100 for the full control effect
PMP22 txn conf: Cell-based coincidence reporter assay to measure PMP22 gene transcription in S16 Pmp22-F2sN cells - Confirmatory screen; 690 compounds, 22% hits; AID 1508646, 2021; shares compounds with PMP22 txn; Potency, µM (doses to about 57.5 µM), without a hit: at the top dose activity change, negative = inhibition, actives largely listed as inhibitors; S16 Schwann cells Pmp22-F2sN, dual luciferase, 24 h; active = clear falling dose curves in both reporters; inconclusive = both reporters move, but less clearly or upward; inactive = either reporter flat; the % is the FLuc reporter signal; also: potency is read from the fitted curve at half-maximal effect
PMP22 HiBiT cnf: Cell-based HiBiT reporter assay to measure PMP22 protein expression in S16 Pmp22-HiBiT cells - Confirmatory screen; shares compounds with PMP22 txn; S16 Schwann cells Pmp22-HiBiT, luminescence, 48 h; Potency, µM (highest dose often 27.9 µM), inactives show at the highest dose activity change, negative = inhibition, most hits filed as inhibitors; 95 tested, under 10 active; AID 1508647, 2021
Target sequence (P25094 whole entry, looked up): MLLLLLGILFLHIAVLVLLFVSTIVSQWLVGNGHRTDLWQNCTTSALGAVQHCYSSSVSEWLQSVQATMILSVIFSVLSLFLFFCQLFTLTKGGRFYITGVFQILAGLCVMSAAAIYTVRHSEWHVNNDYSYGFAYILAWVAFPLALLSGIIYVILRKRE
* hit, by the source's call; ? = inconclusive; nt = no result given. Unless noted, calls follow the shape of the dose curve; as a rule, active = well fitted curve in the direction sought with a large enough effect; inconclusive = small, poorly fitted or top-dose-only effect, or another doubt; inactive = no such curve, though single readings can be large; an effect the other way counts as inactive or inconclusive.

SMILES	PMP22 txn	S16 viability	HTT promoter inh	HTT-AS act	pS6 MEF inh	SKOV3 invasion	NLuc sat counter	NLuc Km ctr	FLuc counter	S16 F2sN tox cnf	PMP22 txn conf	PMP22 HiBiT cnf
CNc1nccc(-c2cccnc2Oc2cc(C(=O)Nc3cccc(C(F)(F)F)c3)ccc2C)n1	nt	nt	-29%	-25%	nt	-1%	nt	nt	nt	nt	nt	nt
Oc1ccc(NCc2ccccc2OCc2ccccc2F)cc1	20µM*	28µM*	-18%	-2%	-26%	?	?	?	?	-7%	-7%	nt
COc1ccc(NC(=O)C2CCCN(c3nnc(C)c4c(C)n(-c5ccccc5)nc34)C2)cc1Cl (configuration not stated)	20µM*	?	?	-37%	?	?	-9%	-1%	28%	43µM*	?	nt
CCCOCc1cc(CN2CCN(c3cccc(Cl)c3)CC2)c(O)c2ncccc12	?	?	8.9µM*	-38%	?	?	nt	nt	nt	nt	nt	nt
COc1ccc(S(=O)(=O)NCC(c2ccco2)S(=O)(=O)c2ccc(C)cc2)cc1F (configuration not stated)	?	?	-23%	-8%	-6%	2%	nt	nt	nt	nt	nt	nt

Assay outcomes from PubChem BioAssay.
